This is a sample that favours compounds with a hit; in the whole collection about 21% have one here.
IL1B secr inh: inflammasome signaling inhibition, IL-1 beta readout | AID 743279 | THP-1 LPS/ATP IL-1B secretion, AlphaLISA, 16 h; active compounds read low | 4.7% of 360,000 active | activity change, % at 57.5 µM; in the data active means activity change below about -50%; inconclusive means mostly about -30% to -49%
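THP-1 cells pretreated 1 hr with compounds (up to 57.5 uM final), then stimulated with LPS (250 ng/mL final) plus ATP (1.25 mM final); secreted IL-1B measured by AlphaLISA after 16 hr, decreased signal indicating inhibition.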
RORgamma inh: ROR gamma (mouse) transcription inhibition | Drosophila S2 Gal4-RORgamma UAS-luciferase reporter, 20 h | Potency, µM (top dose mostly 53.6 µM), for the others: top-dose activity change, negative = inhibition, actives largely listed as inhibitors | 5.4% of 310,000 active | AID 2551; further: potency means the concentration at half of the fitted maximal effect; nearly all actives have a fitted effect of over 60% in size
Target sequence (P51450 whole entry, looked up, the tested form may be a part): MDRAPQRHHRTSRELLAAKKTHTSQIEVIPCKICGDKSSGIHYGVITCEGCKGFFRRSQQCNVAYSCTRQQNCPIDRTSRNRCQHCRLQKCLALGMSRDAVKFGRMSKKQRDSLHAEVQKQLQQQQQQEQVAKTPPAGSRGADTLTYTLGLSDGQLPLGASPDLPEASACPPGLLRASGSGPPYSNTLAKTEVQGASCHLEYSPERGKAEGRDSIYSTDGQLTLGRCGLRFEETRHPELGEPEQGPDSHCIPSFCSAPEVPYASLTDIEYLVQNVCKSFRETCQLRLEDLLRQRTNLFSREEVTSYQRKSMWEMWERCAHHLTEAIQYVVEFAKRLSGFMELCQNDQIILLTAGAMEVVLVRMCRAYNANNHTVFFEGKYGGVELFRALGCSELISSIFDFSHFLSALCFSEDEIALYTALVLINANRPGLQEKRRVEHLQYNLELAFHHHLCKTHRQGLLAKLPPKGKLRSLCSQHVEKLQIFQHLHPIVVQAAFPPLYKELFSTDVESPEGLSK
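Using a luciferase readout, inhibitors were identified by reduced reporter activity in Drosophila cells coexpressing a copper-inducible Gal4–ROR gamma fusion and UAS-driven Photinus luciferase, incubated 20 hr after 700 uM copper sulfate.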
DT40 TDP1 CPT: DT40-hTDP1 cell growth loss with CPT | chicken DT40 Tdp1-/-;hTDP1 cells + 20 nM CPT, ATP luminescence, 48 h | Potency, µM (highest dose often 46.2 µM), inactives show at the highest dose activity change, negative = growth inhibition, usual class: inhibitors | 12% of 420,000 active | AID 686979; further: potency means the concentration at half of the fitted maximal effect; nearly all actives have a fitted effect of over 55% in size
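Chicken DT40 Tdp1-/- cells stably complemented with human TDP1 were seeded at 400 cells/well in medium containing 20 nM camptothecin, exposed to pin-transferred compounds, and grown at 37 °C for at least 48 hr. Viability was read as ATP luminescence.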
Gal4-VP16 FLuc: counter-screen for ROR gamma inhibitors: Gal4-VP16 reporter; Drosophila S2 Gal4-VP16 UAS-luciferase, luminescence, 20 h; Potency, µM (doses to about 53.6 µM), without a hit: at the highest dose activity, negative = inhibition, usual class: inhibitors; 3.5% of 310,000 active; AID 2546;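 further: Gal4-VP16 expression switched on by copper sulfate through the metallothionein promoter; potency means the concentration at half of the fitted maximal effect; nearly all actives have a fitted effect of over 50% in size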
ELG1 repair inh: blocks ELG1-dependent DNA repair in HEK293T cells | AID 504467 | Potency, µM (doses to about 46.1 µM), for the others: top-dose activity change, negative = inhibition, most hits filed as inhibitors | HEK293T ELG1-luciferase reporter, luminescence, 16 h; DNA damage induced by 5-fluorouridine | 2.3% of 330,000 active; further: potency means the concentration at half of the fitted maximal effect; nearly all actives have a fitted effect of over 55% in size
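Overnight (16 hr) co-exposure of 2,000 cells/well to 5-fluorouridine and compound at 37 °C preceded detection. Luciferase was quantified via ONE-Glo luminescence; loss of signal denotes inhibition.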
DT40 TDP1 no CPT: qHTS for Inhibitors of human tyrosyl-DNA phosphodiesterase 1 (TDP1): qHTS in cells in absence of CPT | DT40 Tdp1-/- hTDP1 cells, no CPT, ATP luminescence, 48 h | Potency, µM (doses to about 46.2 µM), for the others: top-dose activity change, negative = growth inhibition, most hits filed as inhibitors | 15% of 420,000 active; further: potency means the concentration at half of the fitted maximal effect; nearly all actives have a fitted effect of over 55% in size
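Readout: luminescence from CellTiter-Glo after 30 min in the dark at RT. Cells: DT40 Tdp1-/- with stable hTDP1, 400/well. Exposure: compounds alone, ≥48 hr, 37 °C.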
An asterisk follows results filed as active; i = inactive; ? = inconclusive; / = no result given; [ ] = dose if it differs, or a comment. Unless noted, the call rests on the fitted dose curve; in most records, active means well fitted curve in the direction sought with a large enough effect; inconclusive means small, poorly fitted or top-dose-only effect, or another doubt; inactive means no such curve, though single readings can be large; an effect the other way counts as inactive or inconclusive. On the % scale 0 is the no-effect control and ±100 the full control effect.

SMILES	IL1B secr inh	RORgamma inh	DT40 TDP1 CPT	Gal4-VP16 FLuc	ELG1 repair inh	DT40 TDP1 no CPT
COc1cc(C(=O)NC(C)C2CC3CCC2C3)cc(OC)c1OC (stereo not drawn)	18	?	?	8%	-3%	?
CCCCC(=O)N(C)c1c(C)nc2ccc(C(=O)N(C)Cc3ccco3)cn12	26	/	-20%	/	/	-18%
CC1CCCCN1S(=O)(=O)c1ccc2c(c1)CCN2C(=O)C1CC1 (stereo not drawn)	14	-4%	-18%	9%	2%	-8%
CCC(C)n1c(SCC(=O)NCCc2ccc(S(N)(=O)=O)cc2)nc2ccsc2c1=O (stereo not drawn)	15	27%	?	-2%	-4%	?
Cc1cccc(NC(=O)Cn2nnc(-c3nc(-c4ccncc4)no3)c2N)c1	/	/	-22%	/	/	?
Cc1ccccc1C(=O)Nc1nnc(S(=O)(=O)N(C)Cc2ccc(Cl)cc2)s1	/	/	-30%	/	/	-12%
COc1ccc(CCNC(=O)CCc2nnc(Cc3ccc4c(c3)OCO4)o2)cc1	i	-7%	23µM*	-2%	-15%	18µM*
Brc1ccc(C2=CC(c3cccs3)n3ncnc3N2)cc1 (stereo not drawn)	-19	?	?	?	?	7.3µM*
COc1ccc(NC(=O)C2Cc3c(-c4ccc(Cl)cc4)ccnc3O2)cn1 (stereo not drawn)	-7	/	15µM*	/	/	21µM*
CC1CCc2[nH]c3ccc(C(=O)N4CCCC(C(F)(F)F)C4)cc3c2C1 (stereo not drawn)	-62*	/	?	/	3%	16µM*
Cc1ccccc1CS(=O)(=O)c1ncc(Cl)c(C(=O)Nc2nnc(C(C)C)s2)n1	/	/	8.2µM*	/	/	10µM*
CCC(CC)c1nc2ccccc2c(=O)[nH]1	13	-1%	-3%	5%	0%	-24%
COc1cccc(-c2sc3ccc(OC)cc3c2-c2ccc(C(N)=O)cc2)c1	-25	/	?	/	0%	-23%
CN(Cc1ccccc1)C(=O)c1ccc(NC(=O)Cc2ccc(NC(=O)C3CCN(C(=O)CCc4ccccc4)CC3)cc2)cc1	23	/	26µM*	/	/	10µM*
CCCCN(c1nc2ccccc2nc1Cl)S(=O)(=O)c1ccc(C)cc1	8	-35%	21µM*	2.5µM*	?	9.2µM*
Cc1csc(NC(=O)C(Cc2ccccc2)n2cccc2)n1 (stereo not drawn)	-18	-17%	29µM*	11%	?	?
CC1(C)CC(=O)C2=C(C1)O[C@@]1(CCCCN3C(=O)c4ccccc4C3=O)Cc3cc(C#N)ccc3C2O1	/	9%[10 µM]	/	-11%[10 µM]	/	/
Cc1cc(-c2ccc(NS(=O)(=O)c3ccccc3)c(C)c2)ccc1NS(=O)(=O)c1ccccc1	15	/	13µM*	/	/	12µM*
COc1ccc(OC[C@@H](CO)OC)cc1	/	-1%[10 µM]	/	1%[10 µM]	/	/
COc1ccc(NC(=O)c2ccc(N3C(=O)C4CC=C(Cl)CC4C3=O)cc2)cc1 (stereo not drawn)	41	2%	-26%	-17%	27%	29µM*
CCn1cc2nc(SCc3cccc(Cl)c3)n(Cc3ccc(C)cc3)c(=O)c2n1	/	/	21µM*	/	/	23µM*
Cc1ccc(C2C(C#N)=C3N=C(N)c4ccccc4N3C3=C2C(=O)CCC3)cc1 (stereo not drawn)	?	-4%	?	0%	11%	-15%
COc1ccc(/C=C2\SC(N3CCCCC3)=NC2=O)cc1OC	-28	-5%	-17%	-13%	?	21µM*
CC(NC(=O)c1ccco1)c1nnc2n1CCN(Cc1ccc(Cl)cc1)CC2 (stereo not drawn)	/	/	13%[9.04 µM]	/	/	2%
COc1ccc(F)cc1S(=O)(=O)NCCCn1ccnc1	35	/	28%	/	-6%	4%
SMILES	IL1B secr inh	RORgamma inh	DT40 TDP1 CPT	Gal4-VP16 FLuc	ELG1 repair inh	DT40 TDP1 no CPT
O=C(OCCOCCN=C1NS(=O)(=O)c2ccccc21)c1ccccc1Br	27	8%	-2%	9%	?	-15%
CCOC1=C2CN(S(=O)(=O)c3ccc(C)cc3)C(c3cccc(Cl)c3)CC2N(S(=O)(=O)c2ccc(C)cc2)C(c2ccncc2)C1 (stereo not drawn)	6	/	15µM*	/	/	16µM*
CCOC(=O)c1ccccc1NC1c2ccccc2C(=O)N1c1ccc(C)cn1 (stereo not drawn)	-6	12%	?	?	?	18µM*
COc1cc(NC(=O)c2ccccc2-c2ccccc2)cc(OC)c1	-9	24%	?	5%	1%	?
Cc1nc(NC(=O)C(C)(C)C)sc1-c1csc(N)n1	-12	/	?	/	/	23µM*
O=C(C[n+]1cc(-c2ccc(Cl)c(Cl)c2)n2c1CCC2)OCc1ccccc1	i	9%[10 µM]	-13%	-3%	19%	-14%
CCOC(=O)c1ccc(N2C(=O)c3n[nH]c(-c4ccco4)c3C2c2cccc(OC)c2)cc1 (stereo not drawn)	/	/	23µM*	/	/	18µM*
CC(=O)c1ccc(OCc2cc(C(=O)N(C)Cc3ccon3)no2)cc1	4	22%	-24%	9%	?	-27%
CCCOc1cccc(C(=O)Nc2cccc3cccnc23)c1	/	/	23µM*	/	/	?
CC(=O)c1ccc(N2CCN(Cc3cc(=O)n4c(-c5ccccc5)csc4n3)CC2)cc1	31	/	?	/	/	21µM*
C[C@H](CCC(=O)O)[C@H]1CC[C@@H]2[C@H]3[C@@H](CC[C@@]21C)[C@]1(C)CC[C@H](O)C[C@@H]1C[C@@H]3O	/	0%[16.9 µM]	/	-7%[17 µM]	/	/
COc1cccc(NC(=S)N(CCN(C)C)Cc2cccs2)c1	-22	-25%	6%	8%	4%	-20%
CC(=O)c1ccc(-c2cccc(C3C4C=CCCC4(C)C(=O)N3Cc3ccccc3)c2)cc1 (stereo not drawn)	/	-38%	/	-4%	/	/
CC1=CC(C)(C)N2C(=O)C3(C(C#N)=C(N)OC4=C3C(=O)CCC4)c3c(C)c(C)cc1c32 (stereo not drawn)	-14	26%	-17%	-8%	-5%	?
C[C@H](CO)N1C[C@H](C)[C@@H](CN(C)CC2CCOCC2)Oc2cc(C#Cc3ccccc3F)ccc2S1(=O)=O	-19	/	18µM*	/	/	9.2µM*
Cc1cc(N2CCC(C)CC2)nc(-n2nc(C)cc2C)n1	1	0.4µM*	2.6µM*	1.3µM*	?	2.6µM*
